Assay results published in PubChem BioAssay (NCATS).
Inconclusive results are not listed. Activity calls are given as the source filed them. Calls follow the shape of the dose curve; as a rule, active = well fitted cell-killing curve with a large enough effect; inconclusive = small, poorly fitted or top-dose-only effect, or effect the other way; inactive = flat fitted curve, though single readings scatter.

Tested on: PA-1
Assay: Primary qHTS to identify gynecologic anti-cancer compounds using libraries of approved drugs and bioactive compounds (AID 1345084); also: nearly all actives have a fitted effect of over 55% in size
Conditions: Gynecologic cancer cell panel viability, ATPlite luminescence, 48 h; series mostly up to 57.5 µM; activity change, negative = cytotoxicity: at the top concentration
How it was run: (§1)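 In this quantitative HTS, cell killing is estimated from loss of ATP-dependent luciferase light. Cells see five compound concentrations over a 48 h exposure.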
% is scaled to controls: 0 for no effect and ±100 for the full control effect; potency is read from the fitted curve at half-maximal effect.

SMILES | Potency | activity change, negative = cytotoxicity
COc1cc(C2c3cc4c(c(O)c3CC(CO)C2C(=O)O)OCO4)cc(OC)c1O (stereo not drawn) | 2 µM (active) | –
Cn1c(=O)n(-c2ccc(C(C)(C)C#N)cc2)c2c3cc(C#Cc4cccnc4)ccc3ncc21 | 0.282 µM (active) | –
CCOC(=O)Nc1cc(-c2ccc(C)c(NS(C)(=O)=O)c2)nn2c(C)nnc12 | 31.6 µM (active) | –
CCNC(=O)Nc1ccc(-c2nc3c(c(N4CCOC[C@@H]4C)n2)CCN(c2ncccn2)C3)cc1 | 1.12 µM (active) | –
CC(C)(C#N)c1ccc(N2C(=O)OCc3cnc4ccc(-c5cnc6ccccc6c5)cc4c32)cc1 | 12.6 µM (active) | –
C[C@@H](Oc1cc(-n2cnc3ccc(OC4CCN(C)CC4)cc32)sc1C(N)=O)c1ccccc1C(F)(F)F | 0.316 µM (active) | –
C[C@@H]1C[C@@H]2O[C@H]2/C=C\C=C\C(=O)Cc2c(Cl)c(O)cc(O)c2C(=O)O1 | 10 µM (active) | –
CC(C)C(CO)Nc1nc(Nc2cc(N)cc(Cl)c2)c2ncn(C(C)C)c2n1 (stereo not drawn) | 14.1 µM (active) | –
Oc1ccc(CNc2ccccc2F)c2cccnc12 | 17.8 µM (active) | –
CCC1C(=O)N(C)c2cnc(Nc3ccc(C(=O)NC4CCC(N5CCN(CC6CC6)CC5)CC4)cc3OC)nc2N1C(C)C (stereo not drawn) | 0.316 µM (active) | –
CNC(=O)c1cccc(-c2ccc3c(N4CCOC[C@@H]4C)nc(N4CCOC[C@@H]4C)nc3n2)c1 | 1.58 µM (active) | –
Nc1nccn2c(C3CCC(C(=O)O)CC3)nc(-c3cc4cccc(Cl)c4[nH]3)c12 (stereo not drawn) | 7.94 µM (active) | –
CC(=O)NC1=NN(C(C)=O)C(C)(c2ccccc2)S1 (stereo not drawn) | 3.98 µM (active) | –
COc1cc(-c2ncn(/C=C\C(=O)OC(C)C)n2)cc(C(F)(F)F)c1 | 0.562 µM (active) | –
CC(O)/C=C/C1(O)C2(C)COC1(C)CC(O)C2 (stereo not drawn) | – | -35.6% (inactive)
Cc1cc(C)c(Nc2ccnc(Nc3ccc(C#N)cc3)n2)c(C)c1 | – | -5.82% (inactive)

Tested on: SKOV3
Assay: as above
Conditions: Gynecologic cancer cell panel viability, ATPlite luminescence, 48 h; series mostly up to 57.5 µM; activity change, negative = cytotoxicity: at the top concentration
How it was run: as §1

SMILES | Potency | activity change, negative = cytotoxicity
COc1cc2c(cc1O)CC[C@H]1[C@@H]2CC[C@]2(C)[C@H](O)CC[C@@H]12 | 3.16 µM (active) | –
COc1cc(C2c3cc4c(c(O)c3CC(CO)C2C(=O)O)OCO4)cc(OC)c1O (stereo not drawn) | 11.2 µM (active) | –
CCOC(=O)Nc1cc(-c2ccc(C)c(NS(C)(=O)=O)c2)nn2c(C)nnc12 | 7.08 µM (active) | –
C=C1C(=O)OC2C1CCC(=C)C1CC(OC(C)=O)C(=C)C12 (stereo not drawn) | – | -32.8% (inactive)
CC(C)(C#N)c1ccc(N2C(=O)OCc3cnc4ccc(-c5cnc6ccccc6c5)cc4c32)cc1 | 2.82 µM (active) | –
CCOc1cc2ncc(C#N)c(Nc3ccc(F)c(Cl)c3)c2cc1NC(=O)/C=C/CN(C)C | 0.398 µM (active) | –
COc1cc2c(cc1OC)[C@@H]1[C@H](O)[C@@H](OC)C=C3CCN(C2)[C@H]31 | – | -25.2% [at 38.5 µM] (inactive)
CC(C)C(CO)Nc1nc(Nc2cc(N)cc(Cl)c2)c2ncn(C(C)C)c2n1 (stereo not drawn) | 28.2 µM (active) | –
CNC(=O)c1cccc(-c2ccc3c(N4CCOC[C@@H]4C)nc(N4CCOC[C@@H]4C)nc3n2)c1 | 1.58 µM (active) | –
Nc1nccn2c(C3CCC(C(=O)O)CC3)nc(-c3cc4cccc(Cl)c4[nH]3)c12 (stereo not drawn) | 3.16 µM (active) | –
CCCCC1CCN(CCCC(=O)c2ccccc2C)CC1 | – | -26.7% (inactive)

Tested on: Tov-21-G
Assay: as above
Conditions: Gynecologic cancer cell panel viability, ATPlite luminescence, 48 h; series mostly up to 57.5 µM; activity change, negative = cytotoxicity: at the top concentration
How it was run: as §1

SMILES | Potency | activity change, negative = cytotoxicity
COC(=O)C1(C)c2[nH]c3ccccc3c2CCN1C(=O)CCl (stereo not drawn) | 22.4 µM (active) | –
C[C@H]1[C@H](O)O[C@@H]2O[C@@]3(C)CC[C@H]4[C@H](C)CC[C@@H]1[C@@]24OO3 | 28.2 µM (active) | –
Cn1c(=O)n(-c2ccc(C(C)(C)C#N)cc2)c2c3cc(C#Cc4cccnc4)ccc3ncc21 | 0.158 µM (active) | –
Cn1cc(S(=O)(=O)c2ccc(Cl)cc2)c2cccc(N3CCNCC3)c21 | 20 µM (active) | –
CC1(C)CC(=O)C2=C(C1)NC(=S)NC2c1cccc(O)c1 (stereo not drawn) | 1.26 µM (active) | –
CC(C)(C#N)c1ccc(N2C(=O)OCc3cnc4ccc(-c5cnc6ccccc6c5)cc4c32)cc1 | 10 µM (active) | –
O=C(CSc1nc2c(c(=O)n1-c1ccccc1)SCC2)Nc1ccc(-c2ccccc2)cn1 | 0.316 µM (active) | –
CCOc1cc2ncc(C#N)c(Nc3ccc(F)c(Cl)c3)c2cc1NC(=O)/C=C/CN(C)C | 1 µM (active) | –
CC(C)C(CO)Nc1nc(Nc2cc(N)cc(Cl)c2)c2ncn(C(C)C)c2n1 (stereo not drawn) | 22.4 µM (active) | –
O=C(Nc1ccc(S(=O)(=O)C(F)(F)F)cc1)C1=CCN(c2ncccc2C(F)(F)F)CC1 | – | -20.3% (inactive)
CNC(=O)c1cccc(-c2ccc3c(N4CCOC[C@@H]4C)nc(N4CCOC[C@@H]4C)nc3n2)c1 | 1.41 µM (active) | –
Nc1nccn2c(C3CCC(C(=O)O)CC3)nc(-c3cc4cccc(Cl)c4[nH]3)c12 (stereo not drawn) | 4.47 µM (active) | –
CCCCC1CCN(CCCC(=O)c2ccccc2C)CC1 | – | 3.37% (inactive)

Tested on: Tov112D
Assay: as above
Conditions: Gynecologic cancer cell panel viability, ATPlite luminescence, 48 h; series mostly up to 57.5 µM; activity change, negative = cytotoxicity: at the top concentration
How it was run: as §1

SMILES | activity change, negative = cytotoxicity | Potency
C/C=C/c1ccc(O[C@@H]2O[C@H](CO)[C@@H](O)[C@H](O)[C@H]2O)c(OC)c1 | -30% [at 38.5 µM] (inactive) | –
COc1cc2c(cc1O)CC[C@H]1[C@@H]2CC[C@]2(C)[C@H](O)CC[C@@H]12 | – | 1 µM (active)
COc1cc(C2c3cc4c(c(O)c3CC(CO)C2C(=O)O)OCO4)cc(OC)c1O (stereo not drawn) | – | 4.47 µM (active)
C=C1C(=O)OC2C1CCC(=C)C1CC(OC(C)=O)C(=C)C12 (stereo not drawn) | -8.37% (inactive) | –
Cn1cc(S(=O)(=O)c2ccc(Cl)cc2)c2cccc(N3CCNCC3)c21 | – | 28.2 µM (active)
CCN(CC)c1ccc2c(O)c(C=Nc3ccc(CC(=O)O)c(-c4c5c(nc6ccccc46)CCC(C(=O)NN)C5)c3)c(=O)oc2c1 (stereo not drawn) | -22.6% (inactive) | –
CC1(C)CC(=O)C2=C(C1)NC(=S)NC2c1cccc(O)c1 (stereo not drawn) | – | 0.891 µM (active)
O=C(CSc1nc2c(c(=O)n1-c1ccccc1)SCC2)Nc1ccc(-c2ccccc2)cn1 | – | 0.158 µM (active)
C[C@@H]1C[C@@H]2O[C@H]2/C=C\C=C\C(=O)Cc2c(Cl)c(O)cc(O)c2C(=O)O1 | -9.41% [at 38.5 µM] (inactive) | –
CC(C)C(CO)Nc1nc(Nc2cc(N)cc(Cl)c2)c2ncn(C(C)C)c2n1 (stereo not drawn) | – | 20 µM (active)
COc1cc2ncnc(Nc3cccc(Cl)c3F)c2cc1OC(=O)N1CCN(C)C[C@H]1C | – | 22.4 µM (active)
CCS(=O)(=O)N1CCN(c2ccc(Nc3ncc(C(N)=O)c(NC4CC4)n3)cc2)CC1 | -27.2% (inactive) | –
CC(=O)NC1=NN(C(C)=O)C(C)(c2ccccc2)S1 (stereo not drawn) | – | 3.16 µM (active)
